Results on 6 compounds are retold here after PubChem BioAssay (NCATS).

In test [1] the target is Mitogen-activated protein kinase 10 (Mus musculus) (UniProt Q61831). In words: JNK3 AlphaScreen Assay (AID 530; active = well fitted curve in either direction with a large enough effect, not every such curve was filed as active;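 note: kinase came from lysate of stimulated human HepG2 cells; signal reports phosphorylation of biotinylated GST-cJun 1-79 at Ser73 with 10 µM ATP; % is set by controls: 0 for no effect and ±100 for the full control effect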). The method, boiled down:
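Pre-activated (IL-1β/TNFα) JNK3 in HepG2 lysates phosphorylates biotin-GST-cJun(1-79), 10 uM ATP; anti-phospho-cJun(Ser73) AlphaScreen read at room temperature, pH 7.6 Tris buffer. Compounds pre-incubated 15 min as titrations.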
Background: In Alpha technology, singlet oxygen from a donor bead excites a nearby acceptor bead.

Test [2] is described as follows: Cell Viability - BJ (AID 421; calls by dose curve;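 note: potency is the fitted concentration of half-maximal effect; cells exposed to compound for 40 hours at 37 °C before readout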). The following applies: BJ fibroblast viability, qHTS. The method, boiled down:
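Normal human BJ foreskin fibroblasts, 1500/well in complete medium, treated 40 hr at 37 °C. Cellular ATP by CellTiter-Glo luminescence; normalized to DMSO and 100 uM tamoxifen, AC50 from Hill fit.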

Test [3] in a line: Cell Viability - Jurkat (AID 426;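 active = dose-dependent loss of cell ATP signal giving a full or clear fitted curve, ranked by lower potency value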; note: potency is the fitted concentration of half-maximal effect). The following applies: qHTS. The method, boiled down: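 Jurkat (Clone E6-1) cells, 5000/well in complete medium, exposed to compounds for 40 hr at 37C; intracellular ATP measured by CellTiter-Glo luminescence after 20 min at room temperature. AC50 from Hill fits.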
In general terms: In qHTS, concentration-response curves come from the screen itself.

The nature of test [4]: Cell Viability - Hek293 (AID 427;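 active = compounds whose dose-response curve shows a full or clear partial loss of cell viability, called from curve shape rather than a numeric limit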;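 note: potency is the fitted concentration of half-maximal effect; cells exposed to compound for 40 hours at 37 °C before reading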). Conditions: qHTS. The method, boiled down:
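HEK293 cells in complete medium were exposed to compound for 40 hr at 37 °C, then cellular ATP was read by CellTiter-Glo luminescence. Data were normalized to DMSO (basal) and 100 uM tamoxifen (100% inhibition), and AC50 came from Hill fits.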

The nature of test [5]: Cell Viability - HepG2 (AID 433; calls by dose curve;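 note: potency is the fitted concentration of half-maximal effect; potency for ATP loss meaning cytotoxicity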). Conditions: qHTS. The method, boiled down: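 Cytotoxicity is scored as loss of intracellular ATP in HepG2 cells exposed to compounds for 40 h. Concentration-response curves, normalized to DMSO and 100 uM tamoxifen, give AC50 values.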
A short description of test [6]: Cell Viability - MRC5 (AID 434; calls by dose curve;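 note: potency is the fitted concentration of half-maximal effect; potency reflects cytotoxicity seen as loss of intracellular ATP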). The following applies: MRC5 lung fibroblast viability, qHTS. The method, boiled down: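 MRC5 normal human lung fibroblasts, 1500 cells/well, exposed to compound for 40 hr at 37 C. Cellular ATP was read by CellTiter-Glo luminescence; data normalized to DMSO and 100 uM tamoxifen, with AC50 from Hill fits.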
Test [7] is described as follows: Cell Viability - SK-N-SH (AID 435; calls by dose curve;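 note: potency is the fitted concentration of half-maximal effect; compound exposure lasted 40 h at 37 °C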). Conditions: SK-N-SH neuroblastoma cell viability qHTS. The method, boiled down:
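Cells seeded at 1500 per well and incubated 5 hr at 37 °C. Compound added, then 40 hr at 37 °C. CellTiter-Glo added, 20 min at room temperature, luminescence read.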

Test [8] in a line: Cell Viability - NIH 3T3 (AID 541).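 Note: plate controls were DMSO alone for no effect and tamoxifen positive control for full effect; nearly all actives have a fitted effect of over 25% in size.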 The following applies: NIH 3T3 cell viability, qHTS; activity change, negative = cytotoxicity: at 92.2 µM (top of the series). In short, it runs like this: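 Mouse NIH 3T3 fibroblasts, 1000 cells/well, rested 5 hr at 37 °C, then exposed to compound for 40 hr at 37 °C in complete medium. Viability read as intracellular ATP by CellTiter-Glo luminescence; AC50 from Hill-equation fits of concentration-response data.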

Test [9] is described as follows: Cell Viability - H-4-II-E (AID 543). Note: % is set by controls: 0 for no effect and ±100 for the full control effect; nearly all actives have a fitted effect of over 35% in size. In short, it runs like this: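 Rat hepatoma H-4-II-E cells, 1500 per well, treated 40 h at 37 °C in complete medium. Cellular ATP read by CellTiter-Glo luminescence; AC50 from Hill fits of concentration-response.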
A short description of test [10]: Cell Viability - Mesenchymal (AID 546).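 Note: cells exposed to compound for 40 hours before reading; 0% = DMSO only and -100% = 100 µM tamoxifen.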 The following applies: mesenchymal cells viability, qHTS; activity change, negative = cytotoxicity: at 91.7 µM (top of the series). In short, it runs like this:
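Human kidney mesenchymal cells from normal renal glomeruli, 1000 cells/well, rested 5 hr at 37 °C, then treated 40 hr at 37 °C in complete medium. Cellular ATP read by CellTiter-Glo luminescence; AC50 from Hill-equation fits.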

Test [11] in a line: Cellular Toxicity (caspase-3) HepG2 (AID 654).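 Note: cells exposed to compound for 16 hours before reading; 0% = DMSO alone and 100% = caspase signal from 100 µM tamoxifen.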 In short, it runs like this:
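HepG2 cells (1500/well) were treated 16 h at 37 °C in complete medium, then caspase 3/7 activity was read by Caspase-Glo luminescence. Data were normalized to DMSO and 100 uM tamoxifen; AC50 came from Hill-equation fits of qHTS concentration-response.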

The nature of test [12]: Cellular Toxicity (caspase-3) HUV-EC-C (AID 656).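 Note: 0% = DMSO basal and 100% = 100 µM tamoxifen.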 In short, it runs like this:
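Read-out: luminescence proportional to caspase 3/7 activity, measured 20 min after adding Caspase-Glo 3/7 reagent. Cells (HUV-EC-C) had received compound for 16 hr at 37°C. Increases relative to DMSO and 100 uM tamoxifen gave concentration-response AC50 values.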

The nature of test [13]: Cellular Toxicity (caspase-3) BJ (AID 658).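 Note: 0% = DMSO basal and 100% = 10 µM staurosporine.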 In short, it runs like this:
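BJ human foreskin fibroblasts, 1000 cells/well, treated 16 hours at 37 °C in complete medium; caspase 3/7 activity by Caspase-Glo luminescence after 1 hr at room temperature. Normalized to DMSO and 10 uM staurosporine; AC50 from Hill fits.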

A short description of test [14]: Cellular Toxicity (caspase-3) MRC-5 (AID 659).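 Note: 0% = DMSO basal and 100% = 10 µM staurosporine.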 The method, boiled down:
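MRC-5 human normal lung fibroblasts, 1500 cells/well, treated 16 h at 37 °C in complete medium. Caspase 3/7 measured by Caspase-Glo luminescence after 1 h at room temperature. Normalized to DMSO and 10 uM staurosporine; AC50 from Hill fit.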

Test [15] in a line: Cellular Toxicity (caspase-3) Mesangial (AID 660).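 Note: cells exposed to compound for 16 h before the caspase read.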 In short, it runs like this:
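Human renal glomerular mesangial cells, 1000/well, 5 h at 37 C before 16 h compound treatment. Caspase-Glo 3/7 luminescence after 20 min; normalized to DMSO and 100 uM tamoxifen, AC50 from Hill fit.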

The nature of test [16]: Cellular Toxicity (caspase-3) Hek293 (AID 664).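 Note: cells exposed to compound for 16 h at 37 °C before readout.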 The method, boiled down:
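HEK293 cells in complete medium treated 16 h at 37 °C, then Caspase-Glo 3/7 luminescence read after 20 min at room temperature. Normalized to DMSO and 100 uM tamoxifen; AC50 from Hill fit of concentration-response.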

A short description of test [17]: Cellular Toxicity (caspase-3) Renal Proximal Tubule (AID 667).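 Note: cells exposed to compound for 16 hours at 37 °C before detection; 0% = DMSO basal and 100% = 10 µM staurosporine.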 In short, it runs like this: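 In qHTS format, rat primary proximal tubule cells seeded at 1000 per well are exposed to compounds for 16 hours at 37 °C. An increase in Caspase-Glo 3/7 luminescence indicates caspase activation.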
Test [18] can be described thus: qHTS Assay for Identification of Small Molecule Inducers of Hypoxia Response (AID 2120; active = well fitted curve in the direction sought with a large enough effect in the signal ratio, with a control signal flat, not every such curve was filed as active; the % refers to the signal ratio; note: 0% is about no effect). In short, it runs like this:
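HRE-bla ME-180 cells in Opti-MEM with 0.5% dialyzed FBS, pre-plated 4-5 h, then compound titration for 17 h at 37 degrees Celsius. CCF4 loaded 2.5 h at room temperature; 460/530 nm ratio gave %Activity and AC50 for induction.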

The nature of test [19]: qHTS assay for small molecule antagonists of retinoid X receptor alpha signaling (AID 588546).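 Note: cells stimulated with 9-cis-retinoic acid as agonist; % is set by controls: 0 for no effect and ±100 for the full control effect.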 Conditions: HEK293T RXRa-UAS-bla, beta-lactamase ratio, antagonist mode; measured here: W530 green channel, cytotoxicity proxy. The method, boiled down:
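Beta-lactamase reporter inhibition, read as CCF4 fluorescence ratio (ex 405, em 460/530 nm) after 2 h at RT. HEK293T UAS-bla cells, 2500/well, were stimulated with 9-cis-RA at 500 or 100 nM final alongside test compound for 18 h at 37 C.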

Test [20] deals with Peroxisome proliferator-activated receptor alpha (Homo sapiens) (UniProt Q07869). Put plainly: qHTS assay for small molecule agonists of the peroxisome proliferator-activated receptor alpha (PPARalpha) signaling pathway (AID 651778). Note: % of control where 0% means no effect. Conditions: PathHunter PPARalpha complementation, chemiluminescence, 6 h; max response: stronger effect = higher value. In short, it runs like this: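 Enzyme-fragment complementation assay in which ligand-bound PPARalpha translocates and forms an active enzyme that generates chemiluminescence. Cells were plated overnight, exposed to compound for 6 hr at 37 C, and then given detection reagent for 60 min at room temperature.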

The structures appear in SMILES notation. Values joined by “and” are separate entries in the source; they are usually repeats but may differ in a detail not shown here. Equal entries are not always repeated. Inconclusive results are not listed. Active and inactive are the calls of the source. Unless noted, calls come from the whole dose curve; as a rule, active = well fitted curve in the direction sought with a large enough effect; inconclusive = small, poorly fitted or top-dose-only effect, or another doubt; inactive = no such curve, though single readings can be large; an effect the other way counts as inactive or inconclusive.

Sequence of Peroxisome proliferator-activated receptor alpha (Homo sapiens) (Q07869 whole entry, looked up, the tested form may be a part): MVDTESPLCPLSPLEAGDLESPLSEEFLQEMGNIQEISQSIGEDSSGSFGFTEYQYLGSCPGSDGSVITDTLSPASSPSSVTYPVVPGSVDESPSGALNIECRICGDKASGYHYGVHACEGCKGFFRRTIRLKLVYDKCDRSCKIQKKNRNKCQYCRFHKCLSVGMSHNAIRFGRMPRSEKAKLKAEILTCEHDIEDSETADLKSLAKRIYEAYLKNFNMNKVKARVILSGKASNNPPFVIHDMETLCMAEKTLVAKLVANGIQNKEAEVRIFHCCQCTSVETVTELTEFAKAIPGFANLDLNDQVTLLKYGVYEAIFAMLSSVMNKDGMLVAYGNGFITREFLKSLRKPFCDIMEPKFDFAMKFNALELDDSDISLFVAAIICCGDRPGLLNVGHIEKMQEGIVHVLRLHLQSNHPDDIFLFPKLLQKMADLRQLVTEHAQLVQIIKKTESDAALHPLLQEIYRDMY

In the case of `c1ccc2c(NCCN3CCOCC3)nc(-c3ccc4c(c3)OCO4)nc2c1`, in [1], the Potency result was “inactive”.

For `OCCNCCO`, the Potency in [2], in [3], in test [4], in test [5], in test [6] and in [7] was > 92 µM (inactive) throughout. In addition, the Potency entry in [1], in test [8] and in [9] was “inactive” in each case. Besides, the activity change, negative = cytotoxicity in test [10] is 11.5% (inactive). In addition, the compound was called inactive in test [11], in test [12], in [13], in [14], in [15] and in test [16]. Moreover, the result in test [17] and in test [18] was inactive. Also, the max response in test [19] is -14.5% and -2.92%; in test [20], 0.687% (inactive) and 0.279% (inactive).

For the compound `O=C(O)c1ccc(O)cc1O`, the Potency in test [2], in test [3], in test [4], in test [5], in test [6] and in test [7] was > 92 µM (inactive) in each case. For the same compound, the Potency entry in [1], in test [8] and in test [9] was “inactive” each time. The activity change, negative = cytotoxicity in [10] was 5.57% (inactive) and 9.36% (inactive). For the same compound, the compound was classed as inactive in [11], in [12], in test [13], in test [14], in [15] and in test [16]. In addition, the call in test [17] and in test [18] was inactive. For the same compound, the max response is -5.6% in test [19]; -2.85% (inactive) and -4.3% (inactive) in test [20].

For `COc1ccccc1CNc1nc(-c2cccc(NS(C)(=O)=O)c2)nc2ccccc12`, the Potency result in [1] is “inactive”.

Regarding `O=NO`, the Potency in [2], in test [3], in [4], in [5], in test [6] and in test [7] was > 92 µM (inactive) in each case. For the same compound, the Potency result in test [1], in [8] and in test [9] was “inactive” each time. For the same compound, the activity change, negative = cytotoxicity in test [10] was -3.1% (inactive) and 3.16% (inactive). In addition, the compound was called inactive in test [11], in test [12], in test [13], in [14], in test [15] and in [16]. Besides, the compound was classed as inactive in test [17] and in [18]. The max response in test [19] is -4.23% and -6.24%; in test [20], 0.744% (inactive) and -3.6% (inactive).

Turning to `Cc1c(N=C=O)cccc1N=C=O`, the Potency in [2], in test [3], in test [4], in [5], in test [6] and in test [7] was > 92 µM (inactive) throughout. The Potency result in [1], in [8] and in test [9] was “inactive” in each case. Further, the activity change, negative = cytotoxicity in test [10] is -3.51% (inactive). The result in [11], in test [12], in test [13], in test [14], in test [15] and in [16] was inactive. Further, the call in test [17] and in [18] was inactive. The max response in test [19] was -2.03% and -4.55%; in [20], -4.58% (inactive) and -0.661% (inactive).
